Compound activity (PubChem BioAssay)
CHT PAM: CHT positive allosteric modulators, primary screen, cell-based, membrane potential dye, choline EC20. B-score at 10 µM. CHT-expressing cells; active compounds read high; LV-AA mutant CHT in HEK293 cells. 0.49% of 310,000 active. High affinity choline transporter 1 (Homo sapiens), Q9GZV3;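 active = initial fluorescence not abnormally high and integrated response B-score, plate-corrected, over 3 SD above library mean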
ANO1 block: TMEM16A chloride channel inhibitors, primary screen, cell-based, HTS | Anoctamin-1 (Mus musculus), Q8BHY3 | HEK293 TMEM16A/YFP iodide influx fluorescence, ionomycin | normalized B-score (activity score, 25-100; higher = stronger inhibition) at 10 µM | 1.2% of 310,000 active | AID 588511, 2011;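 active = ratio plate-corrected score three or more library SD toward inhibition, starting fluorescence score within five deviations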;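 also: score derived from kinetic fluorescence span divided by baseline fluorescence per well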
Rce1 inhib: yeast Rce1p protease inhibitors, primary screen, biochemical, fluorescence, cell-free homogeneous. AID 2563, 2010. calls only. yeast membranes, quenched prenylated peptide cleavage fluorescence. 0.27% of 290,000 active. CAAX prenyl protease 2 (Saccharomyces cerevisiae (strain ATCC 204508 / S288c)), Q03530;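 active = fall in fluorescence gain of 50% or more versus controls, with final raw signal at or below 3038400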;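 also: plate controls were neutral control wells for no effect and wells lacking membranes for full effect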
Target sequence (Q03530 whole entry, looked up): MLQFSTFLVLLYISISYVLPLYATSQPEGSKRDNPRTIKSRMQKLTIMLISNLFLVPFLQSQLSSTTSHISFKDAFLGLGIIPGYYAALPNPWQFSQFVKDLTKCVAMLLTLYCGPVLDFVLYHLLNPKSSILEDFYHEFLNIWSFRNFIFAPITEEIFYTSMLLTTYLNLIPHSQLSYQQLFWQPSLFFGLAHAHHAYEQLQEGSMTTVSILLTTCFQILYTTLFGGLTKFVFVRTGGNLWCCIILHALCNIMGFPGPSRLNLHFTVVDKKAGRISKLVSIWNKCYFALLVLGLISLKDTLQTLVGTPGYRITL
Kir21 block: inhibitors of mouse Kir2.1 inward-rectifier potassium channel; HEK293-Kir2.1, FluxOR thallium flux fluorescence; active compounds read low; B-score at 10 µM; 0.85% of 310,000 active; AID 1672, 2009;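 active = fluorescence ratio B-score at or below minus 3 SD of library scores, with starting-brightness B-score within 2 SD, cut at about -4.2 in these data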;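 also: channel flux triggered by added potassium and thallium sulfate stimulus; B-score of peak minus minimum fluorescence over baseline after thallium stimulus; more negative B-score means stronger Kir2.1 block with less thallium influx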
ANO1 activ: TMEM16A chloride channel activators or potentiators, primary screen, cell-based, HTS; Anoctamin-1 (Mus musculus), Q8BHY3; HEK293 TMEM16A/YFP-H148Q/I152L, iodide quench fluorescence; active compounds read low; B-score at 10 µM; 0.3% of 340,000 active; AID 623877, 2012;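 active = fluorescence-ratio B-score plate-corrected deviation score at least 3 library SD below zero, with starting fluorescence score within 5 deviations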;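 also: channel opened by trigger with iodide after compound preincubation; score built on the fluorescence ratio of max minus min over baseline; more negative score means more quench and so TMEM16A activation or potentiation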
CHT block: inhibitors of human choline transporter CHT; CHT-expressing cells, membrane potential dye, choline response; active compounds read low; B-score at 10 µM; AID 488975, 2010; High affinity choline transporter 1 (Homo sapiens), Q9GZV3; 0.86% of 310,000 active;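 active = B-score over 3 SD under the library average, and starting fluorescence ratio not unusually high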;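 also: choline stimulus applied at its EC90 after an EC20 pre-addition; B-score computed on integrated fluorescence ratio after choline addition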
CHT block conf: CHT inhibitors, confirmation, cell-based, membrane potential dye, duplicate. CHT activity remaining % of control (active compounds read low), % at 10 µM. shares compounds with CHT block. 70% of 2,400 active. CHT-expressing cells, choline membrane potential dye; LV-to-AA substituted CHT, HEK293 cells;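 active = choline transporter activity left, mean of duplicates at 10 µM, below buffer-only control mean minus 3 SD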;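 also: depolarization triggered by choline at its EC90 following an EC20 pre-addition; 0% = hemicholinium-3 full block and 100% = buffer-only control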
HEK293 CHT ctr: membrane potential effects in parental HEK293, counter-screen for CHT inhibitor project, cell-based, membrane potential dye. shares compounds with CHT block. choline response; active = decrease or increase beyond buffer ±3SD. membrane potential ratio readout (active if shifted either direction beyond buffer ±3SD; no single direction) at 10 µM. 4% of 2,400 active. AID 493222, 2011;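 also: parental cells lack the transporter so any hit is non-specific; ratio is peak minus trough fluorescence over baseline after EC90 choline challenge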
An asterisk follows results filed as active; i = inactive; ? = inconclusive; . = no result shown. Hits are enriched below; roughly 3.2% of the tested compounds scored in any of these assays.

SMILES	CHT PAM	ANO1 block	Rce1 inhib	Kir21 block	ANO1 activ	CHT block	CHT block conf	HEK293 CHT ctr
CC(=O)N1CCN(c2ccc(NCc3ccc(-c4cccc(Cl)c4)o3)cc2)CC1	.	.	.	.	i	.	.	.
CCN1CCN(c2ccc(NC(=O)COc3ccc(Cl)cc3C)cc2)CC1	.	.	.	.	i	.	.	.
C=CCN(CC=C)C(=S)NC(=O)c1ccc(C)c(Br)c1	i	i	i	-0.03	i	i	.	.
Cc1c(Cl)cccc1NC(=O)C1COc2ccccc2O1 (stereo not drawn)	i	i	i	1.1	i	i	.	.
O=c1[nH]ncc(N2CCN(C(c3ccccc3)c3ccccc3)CC2)c1Cl	i	i	i	0.5	i	i	.	.
Cc1ccccc1NC(=O)c1cccc(S(=O)(=O)Oc2ccc([N+](=O)[O-])cc2)c1	i	i	i	1.1	i	-5.7*	i	i
CC(=O)N(C)c1ccc(OCC(O)CN(c2ccccc2C)S(=O)(=O)c2ccc(C)cc2)cc1 (stereo not drawn)	i	i	i	0.47	i	-18*	-11%*	i
O=C(Nc1ccc(S(=O)(=O)N2CCOCC2)cc1)c1ccc(Cl)c([N+](=O)[O-])c1	.	.	.	.	i	.	.	.
CC(=O)NC(CC(=O)NCCN1C(=O)S/C(=C\c2ccccc2)C1=O)c1ccccc1 (stereo not drawn)	i	i	.	-1.7	i	-5.7*	57%*	i
O=C(c1cn(-c2ccccc2)nc1-c1ccc(Cl)cc1)N1CCOCC1	i	i	i	1.8	i	-5.6*	59%*	i
CC1=C(C(=O)OC(C)(C)C)C(c2cccc3ccccc23)NC(=O)N1 (stereo not drawn)	i	i	i	-0.25	.	i	.	.
CCC(C)Sc1nnc(NC(=O)c2ccco2)s1 (stereo not drawn)	i	i	i	0.57	i	i	.	.
O=C(O)CC/C(=N\Nc1ccccc1[N+](=O)[O-])c1cccs1	i	i	i	1.9	i	-5.7*	48%*	2.9*
CCOC(=O)c1c(C)n(C)c2ccc(O)c(CN3CCC(C)CC3)c12	i	i	i	-2.7	i	-14*	20%*	4.2*
O=C(CCCc1ccccc1)Nc1ccnn1C1CCN(Cc2ccccc2)CC1	i	i	i	-2.8	i	i	.	.
Cc1ccccc1CC1(CO)CCCN(Cc2nc(-c3cccs3)oc2C)C1 (stereo not drawn)	i	i	i	-1.8	i	-6.7*	i	i
CCCn1c(CN2CCN(c3cccc(Cl)c3)CC2)nc2c1c(=O)n(C)c(=O)n2C	i	i	i	-0.35	i	-11*	-13%*	i
Cc1ccc(C(=O)OC(C)C(=O)NC2CCCCC2C)cc1S(=O)(=O)N1CCCCC1 (stereo not drawn)	i	i	i	0.68	i	-7.9*	i	i
COC(=O)c1c(NC(=O)Cc2ccc(OC)c(S(=O)(=O)N3CCOCC3)c2)sc(C)c1C	i	i	i	-0.12	i	i	.	.
CCOc1cc(N2CCOCC2)c(OCC)cc1NC(=O)Cc1ccccc1	i	i	i	-1.1	i	-8.6*	57%*	i
Cc1ccc(C(=O)NC2CCCCC2)cc1S(=O)(=O)N1CCCC1	i	i	i	1.5	i	-6*	61%*	i
Cc1ccc(S(=O)(=O)NC(=O)c2ccc(-c3ccc(C)c4ccccc34)o2)cc1	i	25*	?	0.46	i	-5*	i	i
COc1ccc(NC(=O)CN(C)C(=O)CNC(=O)c2ccc(C)s2)cc1	i	i	i	0.32	i	i	.	.
O=C(NNC(=O)C1CC1)c1cc(=O)[nH]c2ccccc12	.	.	.	.	i	.	.	.
Cc1cc2n(n1)C(c1ccc3c(c1)OCO3)Nc1c(C)cccc1-2 (stereo not drawn)	i	i	i	-1.7	.	-5.1*	i	i
SMILES	CHT PAM	ANO1 block	Rce1 inhib	Kir21 block	ANO1 activ	CHT block	CHT block conf	HEK293 CHT ctr
CC1CC(C)CN(c2nc3c(c(=O)n(C)c(=O)n3C)n2CCSc2ncccn2)C1 (stereo not drawn)	i	i	i	-0.94	i	i	.	.
COc1cccc(N2CCN(C(c3ccccn3)c3nnnn3C(C)(C)C)CC2)c1 (stereo not drawn)	i	i	.	0.31	i	-5*	i	i
CC(C)c1ccc(NC(=O)CSc2nc(=O)n(CCCN3CCOCC3)c3c2CCC3)cc1	i	i	i	0.56	i	-4.9*	38%*	i
O=C(CNC(=O)c1ccc(Br)o1)NCC1CCCCC1	.	.	.	.	i	.	.	.
COc1ccc(OCCN2CCN(C(=O)c3ccc(OC(F)F)c(OC)c3)CC2)cc1	i	i	i	0.99	i	i	.	.
O=C(NC(=S)N1CCCC1)c1ccccc1F	.	.	.	.	i	.	.	.
C=CCNC(=S)N1CCN(Cc2ccccc2)CC1	i	i	i	-0.15	i	i	.	.
O=C(O)/C(=C\c1ccccc1OC(F)F)Sc1nnc(-c2ccc(F)cc2)o1	i	i	i	-2.8	i	-5.6*	31%*	i
Cc1ccc(NC(=O)CSCC(=O)Nc2cc(S(=O)(=O)N3CCOCC3)ccc2OC(C)C)cc1	.	.	.	.	i	.	.	.
Cc1ccc(C(=O)CSc2nnc(-c3ccco3)n2C)cc1	i	i	i	0.39	i	-5.4*	69%*	i
